In PubChem BioAssay AID2685 (National Center for Advancing Translational Sciences (NCATS), 2010):
About 2,100 (0.66%) of roughly 320,000 compounds were called active. Not shown: some 53% with an inconclusive outcome. Calls come from the whole dose curve; as a rule, active = well fitted inhibition curve with a large enough effect in the signal ratio, with a control signal flat (not every such curve was filed as active); inconclusive = small, poorly fitted or top-dose-only effect, or effect the other way, or a change in a side signal; inactive = flat fitted curve, though single readings scatter; the % refers to the signal ratio. For the sample, actives were picked, then their nearest neighbours and some compounds at random.

Test: qHTS Assay for Lipid Storage Modulators in Drosophila S3 Cells;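 for cell number change: cells counted by Cell Tracker Red CMTPX staining in the red channel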; for lipid storage change, negative = inhibition: % is set by controls: 0 for no effect and ±100 for the full control effect
Settings: BODIPY lipid droplet fluorescence, 18-24 h, cells fed with added oleic acid; cell number change: measured here: cell count max response; series mostly up to 46.1 µM; lipid storage change, negative = inhibition: at the top concentration
Outline: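 Laser-scanning cytometry quantifies lipid droplet accumulation (500–530 nm total intensity; droplet/cell object ratio) in oleic acid-fed (400 uM added) Drosophila S3 cells treated with a concentration series. 20 uM Triacsin C defined 100% inhibition.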
Potency is the fitted concentration of half-maximal effect.

SMILES	lipid storage change, negative = inhibition	cell number change	outcome	Potency
Cc1cccc(C)c1NC(=O)CNC(=O)C1CCCN(C(=O)c2ccc(Cl)cc2)C1 (configuration not stated)	10.7% (inactive)	1.48%		
COc1ccc(S(=O)(=O)c2c(O)c3ccc(C(=O)Nc4ccccc4)cc3[nH]c2=O)cc1	26.4% (inactive)	23%		
CC(C)N(C(=O)CSc1nnc(NC(=O)c2cccs2)s1)C(C)C	-9.8% (inactive)	-20.6%		
O=C(NCCCN1CCOCC1)C1(c2ccccc2)CCCC1		-15.4%	inactive	
COc1ccc(OC)c(NC(=O)NCCc2cccc(Cl)c2)c1	12.6% (inactive)	4.18%		
NS(=O)(=O)c1ccc(CCNC(=O)CSc2ccc3ccccc3c2)cc1	2.99% (inactive)			
Cc1ccccc1-n1ncc2c1CC(C)(C)CC2NC(=O)CCC(F)(F)F (configuration not stated)	3.89% (inactive)	7.77%		
COc1ccccc1NC(=S)NC1CCCCC1	-1.18% (inactive)	22.1%		
COc1ccc(C2CC(c3ccc(OC)cc3OC(C)=O)=NN2C(=O)c2ccccc2)cc1 (configuration not stated)	-12.8% (inactive)	-16.6%		
CN1CCN(S(=O)(=O)c2ccc(Nc3cccc(Cl)c3)c([N+](=O)[O-])c2)CC1	10.8% (inactive)	8.16%		
C#CCOCCOCCOCCNc1nc(N2CCN(C(=O)[C@H](CCC(=O)O)n3cc(C(N)CO)nn3)CC2)nc(N2CCN(C(=O)[C@H](Cc3cc4ccccc4[nH]3)n3cc(C(N)[C@H](C)CC)nn3)CC2)n1 (some centres not stated)	-13% (inactive)	10.5%		
COCCNC(=O)c1ccc(CSCc2cccc(Cl)c2)o1	11.7% (inactive)	7.62%		
COc1cc2[nH]c(=O)n(Cc3ccc(C(=O)NC4CCCC4)cc3)c(=O)c2cc1OC			inactive	
COc1cccc(CNC(=O)N[C@@H](C)C(=O)O)c1		1.68%	inactive	
Cc1ccc(N2C(=O)N3[C@H](c4cccc(C)c4)[C@@H]4C(=O)N(Cc5ccccc5)C(=O)[C@@H]4[C@]3(C)C2=O)cc1		-18.1%	inactive	
Cc1ccc(/C=N/N(C)C2=NS(=O)(=O)c3ccccc32)cc1	-1.35% (inactive)	17.1%		
CC(NC(=O)CCl)c1ccc(Cl)c(Cl)c1 (configuration not stated)		-24.5%		23.1 µM (active)
COc1ccccc1-n1c(SCC(=O)N2CCOCC2)nc(O)c(Cc2ccccc2)c1=O		-8.86%		13 µM (active)
Cc1onc(-c2ccccc2)c1-c1ccnn1C(=O)NC(C)C	-0.97% (inactive)	15.2%		
CC12CCC(c3c(C(=O)N4CCOCC4)nn(-c4ccccc4)c31)C2(C)C (configuration not stated)	10.8% (inactive)	15.9%		
Cc1cc(C)c(S(=O)(=O)NCCCn2ccnc2)cc1C	10.5% (inactive)	4.74%		
CCc1ccccc1NC(=S)N(CCN1CCCCC1)Cc1ccco1	-1.49% (inactive)	5.79%		
COc1ccc(NC(=O)C#Cc2ccccc2)cc1		-23.3%		0.92 µM (active)
Cc1nc2ccccc2n1Cc1ccccc1	-4.71% (inactive)	-17%		

SMILES	lipid storage change, negative = inhibition	cell number change	outcome	Potency
CCOC(=O)CC1(c2ccccc2)CCOC(C)(C)C1 (configuration not stated)	-20% (inactive)	5.31%		
CN=C1S/C(=C\c2ccc(Sc3ccc(Cl)cc3)o2)C(=O)N1C	13.4% (inactive)			
COc1cccc(C(=O)NCc2nnc(SCC(=O)Nc3nccs3)n2-c2cccc(C)c2)c1	7.07% (inactive)	-7.27%		
CN(CC1CCCO1)S(=O)(=O)c1ccc(C(=O)Nc2ccc(F)cc2)cc1 (configuration not stated)		-21.7%		23.1 µM (active)
Cc1nn(C)c(Cl)c1C(=O)NCC(=O)NCc1ccccc1	-13.1% (inactive)	-13%		
Cc1ccc(Cc2cnc(NC(=O)c3cccs3)s2)cc1	-11.2% (inactive)	-12.1%		
COc1ccc(S(=O)(=O)N2CCCCC2)cc1NC(=O)CSc1nccn1C	-17.8% (inactive)	-6.22%		
O=C(O)CCCC(=O)Nc1nc(-c2ccc(F)cc2)cs1			inactive	
COC(=O)CC1NCCNC1=O (configuration not stated)		-8.44%		0.0326 µM (active)
Cn1c(Cn2c(=O)sc3ccccc32)nnc1SCC(=O)N1CCOCC1	-0.98% (inactive)	7.25%		
O=C(N/N=C/c1cccc([N+](=O)[O-])c1)c1ccc(Br)cc1	-16.9% (inactive)	0.144%		
Cc1cc(C)n(-c2cc(N3CCOCC3)ncn2)n1		-1.49%	inactive	
CCOC(=O)N1CCN(CC(O)COc2c(C)cc(C)cc2C)CC1 (configuration not stated)		5%	inactive	
O=c1[nH]c2ccccc2nc1/C=C(\O)C(F)F	9.85% (inactive)	13.5%		
O=C(NCc1ccccc1)C(c1ccccc1)N(C(=O)c1csnn1)C1CC1 (configuration not stated)	-16.2% (inactive)	0.427%		
COc1ccc(NC(=O)N2CCCC(CNS(=O)(=O)c3cccs3)C2)c(C)c1 (configuration not stated)	12.7% (inactive)	-5.03%		
CC(C)N(C(=S)Nc1cccc(C(F)(F)F)c1)C(C)c1ccccn1 (configuration not stated)	0.651% (inactive)			
O=C(CN1C(=O)NC2(CCCC2)C1=O)Nc1ccccc1-c1ccccc1	7.06% (inactive)			
COc1ccc(S(=O)(=O)N2CCc3ccccc3C2)cc1	-6.8% (inactive)	4.92%		
Cc1ccc(S(=O)(=O)NC(CC(=O)O)c2ccc(F)cc2)cc1 (configuration not stated)	-0.309% (inactive)	2.4%		
CC(=O)OCCn1c(C)[n+](CCOC(C)=O)c2cc(Cl)c(Cl)cc21	3.84% (inactive)	13.2%		
COc1ccc(-n2c(=O)c(CCC(=O)NCCc3ccccc3F)nc3ccccc32)cc1		2.07%		18.4 µM (active)
Cc1cccc(N(C)S(=O)(=O)c2c[nH]c3ccc([N+](=O)[O-])cc23)c1		-6.19%		2.59 µM (active)
CC(=O)Nc1ccc(NC(=O)CC(NC(=O)c2ccccc2)c2ccccc2)cc1 (configuration not stated)		19%	inactive	

SMILES	lipid storage change, negative = inhibition	cell number change	outcome	Potency
Cc1nn(-c2ccccc2)c(Cl)c1C(=O)N1CCN(c2ncnc3c2cnn3-c2ccccc2)CC1		-25.9%		7.31 µM (active)
CCCCn1c(-c2cccc3ccccc23)nc2cc3[nH]c(=O)c(C(C)C)nc3cc21		-23%		20.6 µM (active)
Cc1ccc(OCC(O)CN2CCN(c3ccccc3)CC2)cc1 (configuration not stated)	15.5% (inactive)	-26.7%		
CCN1CCN(C(=S)c2ccc(Br)cc2)CC1	-3.85% (inactive)	-1.28%		
Cc1ccsc1C(=O)N(C)CC(=O)Nc1ccccc1Br	15.6% [at 0.0737 µM] (inactive)			
COc1cccc(NC(=O)C(Cc2ccccc2)n2cccc2)c1 (configuration not stated)	15% (inactive)	23.9%		
CCC(CC)NC(=O)Nc1cccc(C)c1C	3.89% (inactive)	-9.81%		
CCNC(=O)C(=O)Nc1cc2c3c(c1)CCN3C(=O)CC2		-2.95%		6.51 µM (active)
Cc1ccc(NC(=O)C2(c3ccccc3)CCOCC2)cc1	-0.379% (inactive)	16.3%		
Cc1ccc(S(=O)(=O)N(C)C)cc1NS(=O)(=O)c1ccc(Cl)s1		0.163%		6.51 µM (active)
S=C(NCc1ccccc1)NCc1cccc(Cl)c1	-9.43% (inactive)	7.23%		
Cc1cccc(NC(=O)C2C(c3ccccc3)C2(Cl)Cl)c1C (configuration not stated)		10.7%	inactive	
COc1ccccc1C1(CC(=O)O)CCOC(C(C)C)C1 (configuration not stated)	-17.5% (inactive)	-4.59%		
O=C(COc1ccccc1[N+](=O)[O-])Nc1cc(C(=O)O)cc(C(=O)O)c1	-2.91% (inactive)	-6.55%		
CS(=O)(=O)c1ccc(C(=O)Nc2ccc(N3CCOCC3)cc2)c(Cl)c1	-24.8% (inactive)			
COc1ccccc1Nc1nn2c(=O)c3ccc(C(=O)NCc4cccnc4)cc3nc2s1	14.8% (inactive)	-12.9%		
CCC1Oc2ccccc2N(CC(=O)NC2CCCCC2C)C1=O (configuration not stated)		-4.58%		29.1 µM (active)
CC(C)COc1ccc(CSCCNC(=S)Nc2ccccc2)cc1	-21% (inactive)			
O=C(/C=C/c1ccccc1)Nn1c(-c2cccs2)nc2ccccc2c1=O	17.1% (inactive)	20.7%		
COCCNC(=O)c1ccc2c(c1)S(=O)(=O)c1cc(Cl)ccc1C2=O		9.21%		5.8 µM (active)
COc1ccccc1Cn1c(C)nc2ccccc21	10.5% (inactive)	10.6%		
CC(C)CCNC(=O)CN(Cc1ccco1)C(=O)c1snc(C(N)=O)c1N	7.91% (inactive)	8.95%		
COc1cccc(NC(=O)Cn2nnc(C(=O)NCCc3ccccc3)c2N)c1		2.67%		20.6 µM (active)
CCOC(=O)N1CCN(S(=O)(=O)N2CCCC(C(=O)NCCc3ccc(OC)c(OC)c3)C2)CC1 (configuration not stated)	-9.88% (inactive)	-20.2%		

SMILES	lipid storage change, negative = inhibition	cell number change	outcome	Potency
Cc1ccc(NS(=O)(=O)c2cc(C(=O)O)ccc2Cl)cc1		-3.53%		2.31 µM (active)
O=C(COC(=O)c1ccccn1)Nc1ccccc1Cl	-3.35% (inactive)	-8.3%		
COc1cccc(CNCC(O)COc2ccc(C(=O)c3ccccc3)cc2)c1 (configuration not stated)	0.646% (inactive)	-29.5%		
CCOc1ccc(/C=C/c2nc(C#N)c(NCCCN(C)C)o2)cc1		-6.82%	inactive	
COc1ccccc1CCC(=O)OCC(=O)Nc1cc(C)nn1-c1ccccc1	17.4% (inactive)	9.67%		
COc1cc(CNC2CCCCCCC2)c(Br)cc1OCCO	-10.5% (inactive)	-14%		
CN(C)CCCNC(=O)C(=O)NCC1OCCN1S(=O)(=O)c1cccs1 (configuration not stated)	-20.9% (inactive)	1.62%		
O=C(NCCCN1CCOCC1)C1(c2ccccc2)CCOCC1		2.27%		3.66 µM (active)
COc1ccc(NS(=O)(=O)c2ccc3nc(COc4ccc5ccccc5c4)[nH]c3c2)cc1		-9.6%		23.1 µM (active)
O=[N+]([O-])c1cccc(C(=S)N2CCCC2)c1		3.41%	inactive	
O=C1/C(=C\c2cccs2)Sc2ccc3ccccc3c21		-14.8%		16.4 µM (active)
CCC1(c2ccc(F)cc2)NC(=O)N(CC(=O)c2cc(C)n(C3CC3)c2C)C1=O (configuration not stated)		-20.6%	inactive	
O=C(CCC(=O)OC(C(=O)c1ccccc1)c1ccccc1)Nc1ccccc1 (configuration not stated)		-23.6%		0.731 µM (active)
CCOC(=O)CN1C(=O)C2(OCCCO2)c2cc(Br)ccc21	-19.3% (inactive)	-7.87%		
Cc1ccccc1NC(=O)/C=C/c1ccc([N+](=O)[O-])s1		-29.7%		9.2 µM (active)
COC(=O)CCN(C(=O)c1cccc(OC(C)=O)c1)c1ccccn1		-22.7%		25.9 µM (active)
O=C1C=C(NCCN2CCOCC2)CC(c2ccccc2)C1 (configuration not stated)	27.3% (inactive)	-2.43%		
COc1ccc(C(C)=O)cc1COc1ccc(F)cc1	21.6% [at 9.22 µM] (inactive)	-1.38%		
CC(=O)Nc1ccc(S(=O)(=O)c2ccc(C)cc2)cc1	-24% (inactive)	-22.1%		
N#Cc1nc(-c2cccc3ccccc23)oc1NCC#CCOC(=O)c1cccs1		-10.2%		14.6 µM (active)
O=C(NCCCN1CCCCC1)C1CCN(c2ncnc3c2nc2n3CCCCC2)CC1		15.5%	inactive	
Cc1nn(-c2ccccc2)c(Cl)c1/C=C1/C(=N)N2N=C(C(C)C)SC2=NC1=O	-3.97% (inactive)	10.8%		
Cc1cc(=O)oc2cc(OC(C)C(=O)Nc3ccc(N4CCOCC4)cc3)ccc12 (configuration not stated)	20.2% (inactive)			
CCOc1ccccc1CN1CCNC(=O)C1CC(=O)NCCCn1cccn1 (configuration not stated)		-11.6%	inactive	
